Among the data in PubChem BioAssay are growth inhibition, inhibition and outcome values, retold here.

Values without a mark were called inactive. For some of these results: Measured potencies and affinities stand elsewhere. The source made the active and inactive calls. Unless noted, the rule behind the calls is not given here.

The nature of test [1]: antimalarial activity against Dd2 strain (AID 2302;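 active = growth inhibition above 50% at the single 2 µM test dose, taken to imply half-maximal potency below 2 µM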;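 note: 0% = DMSO untreated growth and 100% = chloroquine plus artemisinin killed control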). The note with it: P. falciparum Dd2 in RBCs, LDH growth readout, 72 h; at 2 µM; hits give high values.
Test [2] is described as follows: HepG2 cytotoxicity, primary screen, cytotoxicity control for P. falciparum antimalarial project, cell-based, ATP luminescence (AID 2303;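 active = inhibition above 50%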;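 note: 0% = DMSO wells and 100% = digitonin-killed cells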). The settings on record: HepG2 viability, 24-48 h, at 10 µM, hits give high values.
In test [3] the target is L-lactate dehydrogenase (Plasmodium falciparum (isolate CDC / Honduras)) (UniProt Q27743). Briefly: PfLDH activity inhibition – cell lysate, 3D7 strain, counter-screen for P. falciparum growth inhibition project (AID 2304).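 Note: 0% = vehicle and 100% = reference inhibitor.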 The settings on record: P. falciparum 3D7 crude extract, LDH APAD/NBT absorbance; at 2 µM; hits give high values.
The nature of test [4]: inhibition of 3D7 malaria parasite growth – strain 3D7 (AID 2306).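 Note: 0% = DMSO wells and 100% = chloroquine plus artemisinin control wells.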 The settings on record: P. falciparum 3D7 erythrocytic growth, LDH absorbance, 72 h; at 2 µM; hits give high values.
For test [5], the target named is Calcium-dependent protein kinase 1 (Plasmodium falciparum (isolate 3D7)) (UniProt P62344). Kind of test: PfCDPK1 kinase inhibitors, biochemical, TCAMS library (AID 1159585; cut-off not given, nearly all actives have IC50 up to about 0.98 µM;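 note: inhibitors leave more ATP so luminescence rises with inhibition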). The settings on record: recombinant PfCDPK1, Kinase-Glo ATP depletion luminescence.
Test [6] addresses Plasmodium falciparum protein kinase 6 (PK6, PF3D7_1337100) (UniProt Q8IDW1). Briefly: PfPK6 kinase inhibitors, biochemical, TCAMS library (AID 1159586). The note with it: recombinant PfPK6, Kinase-Glo ATP depletion luminescence.
In test [7] the target is Protein kinase 7 (PK7), Plasmodium falciparum 3D7 (PF3D7_0213400) (UniProt Q7YTF7). Briefly: inhibition of Plasmodium PK7 catalytic activity – biochemical, TCAMS antimalarial set, Kinase-Glo luminescence (AID 1159587). The settings on record: recombinant PfPK7, Kinase-Glo ATP depletion luminescence.
For test [8], the target named is Calcium-dependent protein kinase 4 (Plasmodium falciparum (isolate 3D7)) (UniProt Q8IBS5). Kind of test: PfCDPK4 kinase inhibitors, biochemical, TCAMS library (AID 1159588; cut-off not given, nearly all actives have IC50 up to about 0.91 µM). The note with it: recombinant PfCDPK4, Kinase-Glo ATP depletion luminescence. (In Kinase-Glo more light means more ATP remaining.)
Sequence of Calcium-dependent protein kinase 4 (Plasmodium falciparum (isolate 3D7)) (Q8IBS5 whole entry, looked up): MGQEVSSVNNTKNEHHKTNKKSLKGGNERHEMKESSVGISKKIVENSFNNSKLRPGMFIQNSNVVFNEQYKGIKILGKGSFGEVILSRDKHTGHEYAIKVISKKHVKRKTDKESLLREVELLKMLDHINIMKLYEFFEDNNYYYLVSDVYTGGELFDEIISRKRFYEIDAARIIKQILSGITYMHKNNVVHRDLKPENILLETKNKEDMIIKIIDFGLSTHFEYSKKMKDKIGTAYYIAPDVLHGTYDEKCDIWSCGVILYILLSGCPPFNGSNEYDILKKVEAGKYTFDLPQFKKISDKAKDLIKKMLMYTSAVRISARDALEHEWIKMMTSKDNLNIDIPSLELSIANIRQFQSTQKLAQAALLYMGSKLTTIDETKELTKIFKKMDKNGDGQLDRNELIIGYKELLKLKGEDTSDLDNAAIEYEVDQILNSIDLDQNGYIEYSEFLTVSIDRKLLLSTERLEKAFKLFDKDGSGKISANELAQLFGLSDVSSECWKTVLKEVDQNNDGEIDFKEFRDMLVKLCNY

Sequence of L-lactate dehydrogenase (Plasmodium falciparum (isolate CDC / Honduras)) (Q27743 whole entry, looked up): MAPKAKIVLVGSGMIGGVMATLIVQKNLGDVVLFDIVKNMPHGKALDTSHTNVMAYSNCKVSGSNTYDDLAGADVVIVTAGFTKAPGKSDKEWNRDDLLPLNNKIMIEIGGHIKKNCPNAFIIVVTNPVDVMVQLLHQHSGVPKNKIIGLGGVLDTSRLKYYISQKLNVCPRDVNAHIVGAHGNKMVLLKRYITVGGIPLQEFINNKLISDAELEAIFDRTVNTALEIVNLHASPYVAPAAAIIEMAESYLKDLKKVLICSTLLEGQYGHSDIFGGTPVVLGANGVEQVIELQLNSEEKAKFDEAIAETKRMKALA
Sequence of Calcium-dependent protein kinase 1 (Plasmodium falciparum (isolate 3D7)) (P62344 whole entry, looked up): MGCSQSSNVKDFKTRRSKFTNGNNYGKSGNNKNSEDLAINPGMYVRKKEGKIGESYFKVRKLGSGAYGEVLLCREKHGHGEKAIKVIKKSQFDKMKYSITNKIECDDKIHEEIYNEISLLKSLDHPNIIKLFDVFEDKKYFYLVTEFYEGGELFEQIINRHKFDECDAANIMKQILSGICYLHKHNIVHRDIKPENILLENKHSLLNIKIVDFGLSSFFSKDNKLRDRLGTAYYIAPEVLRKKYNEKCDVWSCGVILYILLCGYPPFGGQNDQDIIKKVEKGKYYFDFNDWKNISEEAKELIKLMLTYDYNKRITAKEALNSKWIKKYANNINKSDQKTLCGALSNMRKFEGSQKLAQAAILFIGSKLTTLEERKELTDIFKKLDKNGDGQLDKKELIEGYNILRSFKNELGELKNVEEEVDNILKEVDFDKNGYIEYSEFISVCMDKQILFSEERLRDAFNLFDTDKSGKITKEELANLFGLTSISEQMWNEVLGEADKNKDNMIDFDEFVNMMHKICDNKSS
Sequence of Protein kinase 7 (PK7), Plasmodium falciparum 3D7 (PF3D7_0213400) (Q7YTF7 1-343): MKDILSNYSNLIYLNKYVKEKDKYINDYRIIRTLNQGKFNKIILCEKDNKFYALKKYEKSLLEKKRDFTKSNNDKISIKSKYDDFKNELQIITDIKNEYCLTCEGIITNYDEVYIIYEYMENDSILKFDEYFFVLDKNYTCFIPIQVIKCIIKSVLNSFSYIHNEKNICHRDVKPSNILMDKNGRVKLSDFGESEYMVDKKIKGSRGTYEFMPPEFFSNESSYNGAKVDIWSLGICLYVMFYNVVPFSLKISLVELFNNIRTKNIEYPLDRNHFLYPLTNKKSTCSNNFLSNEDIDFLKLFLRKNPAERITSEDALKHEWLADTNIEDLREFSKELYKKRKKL
Sequence of Plasmodium falciparum protein kinase 6 (PK6, PF3D7_1337100) (Q8IDW1 1-305): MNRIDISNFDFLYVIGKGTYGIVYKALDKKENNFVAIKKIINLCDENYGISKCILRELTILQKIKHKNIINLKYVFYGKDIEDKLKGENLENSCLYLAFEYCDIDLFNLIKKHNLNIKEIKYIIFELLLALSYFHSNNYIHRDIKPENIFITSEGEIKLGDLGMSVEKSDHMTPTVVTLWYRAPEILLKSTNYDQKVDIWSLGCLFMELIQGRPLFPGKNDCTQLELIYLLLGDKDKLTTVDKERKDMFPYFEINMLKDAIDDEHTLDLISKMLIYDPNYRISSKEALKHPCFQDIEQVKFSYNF

For orientation: inhibition means the drop in the measured response relative to a control, in per cent. `NC1=NC(c2ccccc2)N(c2ccc(Cl)c(Cl)c2)C(N)=N1` (stereo not given): the growth inhibition is 0% in test [1] and 94% (active) in test [4]. Besides, the inhibition was 13% in test [2] and -2% in test [3]. Further, the result in test [5], in test [6], in test [7] and in test [8] was inactive.
In the case of `COC(=O)c1ccc(C(=O)NCCCCN2CCC(c3ccc4c(c3OC)CCCC4)CC2)cc1-c1ccc(C(F)(F)F)cc1`, the growth inhibition in test [1] was 19%; in test [4] it was 93% (active). Moreover, the inhibition in test [2] is 24%; in test [3], 2%. For the same compound, the outcome in test [5], in test [6], in test [7] and in test [8] was inactive.
Consider `Cc1cc(N[C@@H](Cc2ccccc2)C(=O)Nc2ccccc2)nc(NCCc2cccnc2)n1`, for which the growth inhibition in test [1] was 57% (active); in test [4], 95% (active). Moreover, the values for the inhibition in test [2] and in test [3] were 32% and -3%, respectively. Also, the outcome in test [5], in test [6], in test [7] and in test [8] was inactive.
In the case of `Cc1cc(-c2ccc(NC(=O)N3CCc4cc(Br)c(N5CCN(C)CC5)cc43)cc2)ccc1C#N`, the growth inhibition in test [1] is 56% (active); in test [4], 99% (active). The values for the inhibition in test [2] and in test [3] were 100% (active) and 0%, respectively. Moreover, the result in test [5], in test [6], in test [7] and in test [8] was inactive.
In the case of `O=C(/C=C/c1ccc(Cl)c(Cl)c1)NCCCCCN1CCC(NS(=O)(=O)c2cc(Cl)cc(Cl)c2)CC1`, the growth inhibition was 5% in test [1] and 83% (active) in test [4]. In addition, the values for the inhibition in test [2] and in test [3] were 7% and 3%, respectively. The result in test [5], in test [6], in test [7] and in test [8] was inactive.
Consider `Cc1nc2nc(N)nc(N)c2c(C)c1Cc1cccc(F)c1`, for which the growth inhibition in test [1] was 1%; in test [4] it was 96% (active). Moreover, the inhibition was 65% (active) in test [2] and -5% in test [3]. The result in test [5], in test [6], in test [7] and in test [8] was inactive.
In the case of `N#Cc1ccccc1C1CCN(C2CCC(Nc3cc(-c4cccnc4)ccn3)CC2)CC1` (stereo not given), the growth inhibition in test [1] is 78% (active); in test [4] it was 100% (active). In addition, the inhibition in test [2] is 38%; in test [3], 5%. Besides, the result in test [5], in test [6], in test [7] and in test [8] was inactive.
As to `O=C(O)c1ccc(-c2c[nH]c3ncc(-c4ccc(Cl)cc4)cc23)cc1`, the growth inhibition in test [1] was 99% (active); in test [4] it was 97% (active). The results for the inhibition in test [2] and in test [3] were 39% and 7%, respectively. For the same compound, the result in test [5], in test [6], in test [7] and in test [8] was inactive.
Consider `COc1ccc(-c2ccc(NC(=O)c3cccc(Cl)c3)cc2)cc1CN(C)CCN(C)C`, for which the growth inhibition in test [1] is 35%; in test [4], 100% (active). The inhibition in test [2] was 22%; in test [3], -3%. The outcome in test [5], in test [6], in test [7] and in test [8] was inactive.
As for `C#CCCOc1ccc2ccccc2c1CNCCCCCCNCc1c(OCCC#C)ccc2ccccc12`, the growth inhibition in test [1] is 65% (active); in test [4], 100% (active). Also, the inhibition is 100% (active) in test [2] and 2% in test [3]. For the same compound, the result in test [5], in test [6], in test [7] and in test [8] was inactive.
On to `CCCCOC(=O)c1ccc(NC(=O)Nc2ccc(Cn3ncc(N4CCCNCC4)c(Cl)c3=O)cc2)cc1`, for which the results for the growth inhibition in test [1] and in test [4] were 74% (active) and 92% (active), respectively. Also, the inhibition in test [2] and in test [3] was 2% throughout. Besides, the outcome in test [5], in test [6], in test [7] and in test [8] was inactive.
`CCC(=O)NC(c1ccco1)c1cc(Cl)c2cccnc2c1O` (stereo not given): the growth inhibition is 74% (active) in test [1] and 89% (active) in test [4]. Further, the inhibition in test [2] is 58% (active); in test [3], -5%. The outcome in test [5], in test [6], in test [7] and in test [8] was inactive.
As to `CC1(C)N=C(N)N=C(N)N1c1cc(Cl)c(Cl)cc1Cl`, the growth inhibition in test [1] is -3%; in test [4], 95% (active). The inhibition in test [2] is 11%; in test [3], 1%. Further, the result in test [5], in test [6], in test [7] and in test [8] was inactive.
In the case of `Cc1cc(-c2cccc3c(C(=O)N4CCc5cc6nccc(N7CCCN(C)CC7)c6cc54)cccc23)cc(C)n1`, the growth inhibition in test [1] and in test [4] was 100% (active) in each case. Moreover, the inhibition in test [2] is 17%; in test [3], 6%. Moreover, the outcome in test [5], in test [6], in test [7] and in test [8] was inactive.
Take `O=C(/C=C/c1ccc(Cl)c(Cl)c1)NC1CCN(CCNC(=O)c2cccc(Cl)c2)CC1`: the results for the growth inhibition in test [1] and in test [4] were 45% and 103% (active), respectively. The inhibition in test [2] is 22%; in test [3] it was 0%. In addition, the outcome in test [5], in test [6], in test [7] and in test [8] was inactive.
With `Cc1cccc2[nH]c(-c3cccc(-c4ccc(CNCCNC(=O)c5ccnn5C)cc4)c3)nc12`, the growth inhibition in test [1] was 100% (active); in test [4], 102% (active). The values for the inhibition in test [2] and in test [3] were 21% and -2%, respectively. Further, the result in test [5], in test [6], in test [7] and in test [8] was inactive.
Regarding `CCN(CC)CCN(Cc1ccc(-c2ccc(C(F)(F)F)cc2)cc1)C(=O)Cn1c(CCc2c(F)ccc(F)c2F)nc(=O)c2ccccc21`, the growth inhibition in test [1] was 62% (active); in test [4], 98% (active). In addition, the inhibition in test [2] was 44%; in test [3], -6%. For the same compound, the outcome in test [5], in test [6], in test [7] and in test [8] was inactive.
On to `COc1c(C2CCN(CCCCNC(=O)c3ccc(-c4ccc(Cl)cc4)cc3)CC2)ccc2c1C(C)(C)CCC2(C)C`, for which the growth inhibition is 42% in test [1] and 95% (active) in test [4]. For the same compound, the results for the inhibition in test [2] and in test [3] were 94% (active) and 1%, respectively. In addition, the result in test [5], in test [6], in test [7] and in test [8] was inactive.
For `Cc1cc(N[C@@H](CC(C)C)C(=O)NCCCOC(C)C)nc(NCCc2ccc(F)cc2)n1`, the growth inhibition is 19% in test [1] and 87% (active) in test [4]. The results for the inhibition in test [2] and in test [3] were 5% and -2%, respectively. In addition, the result in test [5], in test [6], in test [7] and in test [8] was inactive.
With `Cc1cc(CN2CCCC(OC(c3ccc(F)cc3)c3ccc(F)cc3)C2)ccc1O` (stereo not given), the figures for the growth inhibition in test [1] and in test [4] were 82% (active) and 89% (active), respectively. The results for the inhibition in test [2] and in test [3] were 28% and 3%, respectively. In addition, the result in test [5], in test [6], in test [7] and in test [8] was inactive.
